Compound activity: PubChem BioAssay, Broad Institute
This is a sample that favours compounds with a hit; in the whole collection about 2.8% have one here.
HIV Env fusion: HIV envelope-mediated fusion inhibition; inhibition, % at 12.3 µM; HeLa-JRFL Env/CEM21 cell fusion, luciferase; 360,000 tested, 1.1% active;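 active = mean replicate inhibition score of at least 50 and every replicate individually at or above 50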;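 note: 0% = plate neutral controls and 100% = maraviroc near 300 nM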
NSD2 inh: NSD2 (human) methyltransferase inhibition | O96028 | inhibition, % at 12.5 µM | 310,000 tested, 0.54% active | NSD2 peptide methylation, AlphaScreen, 120 min; in the data active = inhibition above about 50%
N-glyco inh: blocks N-linked glycosylation in D54 reporter cells. D54 ERlucT glycosylation luciferase reporter, 24 h; percent of 100 nM tunicamycin response. reporter increase, % at 12.5 µM. 360,000 tested, 0.23% active. AID 588692;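 active = mean luciferase reporter signal, scaled so untreated is 0 and the glycosylation-blocking control 100, at or above a set limit in every replicate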;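 note: luciferase carries N-glycosylation sites so blocking glycosylation raises the light; 0% = median of neutral control wells and 100% = median of 100 nM tunicamycin wells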
EBV LMP1 NFkB: inhibitors of Epstein-Barr LMP1-induced NF-kappaB reporter. LMP1-induced NF-kappaB luciferase reporter cells, luminescence. inhibition, % at 12.5 µM. 350,000 tested, 0.69% active. AID 504558; in the data active = inhibition above about 41%;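 note: 0% = neutral control wells and 100% = reference inhibitor control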
PAX8 inh HTS: lowers PAX8-driven luciferase in RMG-I cells | inhibition, % at 12.6 µM | 360,000 tested, 1.2% active | AID 652154 | RMG-I TPO-luciferase reporter, SteadyGlo, 24 h;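 active = mean replicate inhibition at least 60% with every replicate also reaching 60%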;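 note: luciferase light reporting Pax8 driven TPO promoter activity; plate controls were median of neutral control wells for no effect and mitoxantrone controls for full effect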
Shn3 3UTR inh: reduces Shn3 3'UTR luciferase signal in osteoblasts. Clone20 osteoblast Shn3 3'UTR firefly luciferase, 24 h. AID 588674. 360,000 tested, 0.52% active. inhibition, % at 12.5 µM;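 active = mean inhibition of at least 75% with every replicate also reaching 75%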;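 note: 0% = median of neutral control wells and 100% = pilot-screen positive control compound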
* marks the source's active call; other numbers are inactive results; ? = inconclusive; / = no result shown; ! = a repeat was not active; [ ] = dose if it differs, or a comment.

SMILES	HIV Env fusion	NSD2 inh	N-glyco inh	EBV LMP1 NFkB	PAX8 inh HTS	Shn3 3UTR inh
Cc1nn(Cc2c(F)c(F)c(F)c(F)c2F)c(C)c1NC(=O)c1ccc(COc2ccc(Cl)cc2Cl)o1	68*	-2	-3	17	41	52
CCOC(=O)[C@H]1[C@H]2COc3ccc(Br)cc3[C@@H]2N2C(=O)c3cc(OC)c(OC)cc3NC(=O)[C@@]12C	6	/	31*	4	10	5
CCN(CC)c1ccc(/C=N/NC(=O)c2nnn(-c3nonc3N)c2C(C)C)c(O)c1	62*	-3	-18	64*	85*	92*
C[C@@H]1CCCCO[C@@H](CN(C)Cc2ccc(C(F)(F)F)cc2)[C@H](C)CN([C@@H](C)CO)C(=O)c2cc(NC(=O)Nc3ccc(F)cc3)ccc2O1	42[16.7 µM]	/	/	/	86*	/
N#Cc1cccc(-c2ccc(C3[C@@H]4CN(C(=O)Nc5ccc(C(F)(F)F)cc5)C[C@H]3N4)cc2)c1 (stereo partly drawn)	/	/	/	/	-1	/
O=C(O)c1ccc(-n2c(-c3cc(-c4ccco4)[nH]n3)n[nH]c2=S)cc1	/	2	6	7	/	10
O=C(Cc1ccccc1)N1CC[C@@H]2[C@H]1c1cc(-c3cccc(F)c3)ccc1N[C@@H]2CO	/	/	/	/	68*	/
CC(=O)OCn1ncc(N2CCOCC2)c(Br)c1=O	6	0	5	-5	12	-4
COc1ccc([Si](C)(C)[C@@H]2[C@@H](CCO)O[C@]3(C(=O)N(Cc4ccccc4)c4ccc(N5CCOC5=O)cc43)[C@H]2C)cc1	11[16.7 µM]	/	/	/	42	/
Cc1ccc(C(=O)Nc2ccccc2-c2ccccc2)cc1S(=O)(=O)Nc1cccc(C)c1C	14	0	-8	7	/	38
CC(C)CC#Cc1ccc2c(c1)O[C@@H](CN(C)Cc1ccncc1)[C@H](C)CN([C@@H](C)CO)S2(=O)=O	49[16.7 µM]	/	/	/	87*	/
Cc1cc(C)nc(/N=C(\N)Nc2ccc(OCCC(C)C)cc2)n1	11	-1	48*	16	24	64
CCC(C)N(CCNC(=O)c1ccc2c(c1)NC(=O)c1ccccc1S2)C1CCCCC1 (stereo not drawn)	79*	8	-8	-10	8	22
CCOC(=O)N1CCN(C(=O)c2ccc3c(=O)n(Cc4ccc(Cl)cc4)c(=S)[nH]c3c2)CC1	4	1	4	4	/	-1
O=C(CSc1nc2nc(-c3cccs3)cc(C(F)(F)F)c2c(=O)[nH]1)C(F)(F)F	29	/	37*	10	3	-58
CNC(=O)c1cc(Oc2ccc(NC(=O)Nc3ccc(Cl)c(C(F)(F)F)c3)cc2)ccn1	62*	/	-15	68*	96*	73
C[C@@H]1CCCCO[C@H](CN(C)CC2CCCCC2)[C@@H](C)CN([C@H](C)CO)C(=O)c2cc(NC(=O)Nc3ccc(F)cc3)ccc2O1	-5[16.7 µM]	/	/	/	-7	/
C[C@@H]1CN([C@H](C)CO)C(=O)c2cccc(NS(=O)(=O)c3ccc(Cl)cc3)c2O[C@H]1CN(C)S(=O)(=O)c1ccccc1	0[16.7 µM]	/	/	/	1	/
COc1ncnc2c1NC(=O)CS2	/	-4	-1	82*	/	-21
O=C(Cc1ccccn1)N[C@@H]1CC[C@@H](CCNC(=O)c2cc(Cl)cc(Cl)c2)O[C@@H]1CO	4[16.7 µM]	/	/	/	-3	/
COc1cc2ccnc(C=O)c2cc1OC	/	0	19	11	/	6
Cc1noc(C)c1S(=O)(=O)Nc1ccc2c(c1)CC(=O)N([C@H](C)CO)C[C@H](C)[C@@H](CN(C)S(=O)(=O)c1ccc(Cl)cc1)O2	-4[16.7 µM]	/	/	/	2	/
CO[C@@H]1CN(C)C(=O)c2cc(NC(=O)Nc3c(C)noc3C)ccc2OC[C@H](C)N(CC2CC2)C[C@H]1C	/	/	/	/	-1	/
C[C@@H]1CCCCO[C@@H](CN(C)C(=O)C2CCCCC2)[C@@H](C)CN([C@@H](C)CO)C(=O)c2cc(NC(=O)CCC(F)(F)F)ccc2O1	4[16.7 µM]	/	/	/	/	/
CCOC(=O)C1CCCN(C(=O)c2cc3c(C)nc4ccccc4c3o2)C1 (stereo not drawn)	56*	/	3	6	/	26
SMILES	HIV Env fusion	NSD2 inh	N-glyco inh	EBV LMP1 NFkB	PAX8 inh HTS	Shn3 3UTR inh
O=C(Nc1ccc(Br)cc1)c1cccc(-n2cnnn2)c1	3	-3	-4	8	13	-5
O=[N+]([O-])c1ccc(Sc2nc3ccccc3o2)c([N+](=O)[O-])c1	/	0	17	15	/	98*
Cc1cc(C(=O)CSc2ncnc3ccccc23)c(C)n1C1CC1	-7	1	-4	2	-27	17
Cc1cc(C)nc(N/N=C/c2ccccc2OCc2ccc(Br)cc2)n1	-23	-1	3	-19	33	-15
N#Cc1c(NCCN)nc(-c2ccco2)c2c1CCCC2	/	0	33*	78*	/	10
CC(C)(C)c1nc(NCCN2CCOCC2)c2nnn(Cc3ccccc3Cl)c2n1	/	/	-8	8	/	84*
CC[C@@H](C)[C@H](CNC)NC[C@@H](Cc1cccc2ccccc12)NCCc1cccc(C(F)(F)F)c1	?	/	-20	-6	103*	97*
CC(C)C[C@@H](CN1CCC[C@H]1CN1C(=O)C(=O)NC[C@@H]1Cc1ccc(O)cc1)N1C[C@H](Cc2ccccc2)N(CC2CCCCCC2)C(=O)C1=O	-128	/	/	/	17	/
C[C@@H]1CCCCO[C@H](CN(C)S(=O)(=O)c2ccc(Cl)cc2)[C@@H](C)CN([C@@H](C)CO)C(=O)c2cc(NS(=O)(=O)c3ccc(F)cc3)ccc2O1	48[16.7 µM]	/	/	/	75*	/
C[C@@H]1CN([C@H](C)CO)C(=O)c2cc(NS(=O)(=O)c3ccc(Cl)cc3)ccc2O[C@@H](C)CCCCO[C@H]1CN(C)C(=O)Nc1ccc(F)cc1	-217[16.7 µM]	/	/	/	67*	/
Cc1noc(C)c1NC(=O)N(C)C[C@@H]1OCCCC[C@@H](C)Oc2ccc(NS(C)(=O)=O)cc2C(=O)N([C@H](C)CO)C[C@@H]1C	-27[16.7 µM]	/	/	/	-20	/
C[C@H](CO)N1C[C@H](C)[C@H](CN(C)Cc2ccc(Cl)c(Cl)c2)Oc2ccc(NC(=O)CCCCCC(=O)Nc3ccccc3N)cc2CC1=O	24[16.7 µM]	/	/	/	68*	/
CC(=O)Nc1ccc(OCC(O)CNC(C)C)cc1 (stereo not drawn)	/	/	2	51*	-12	-15
COc1ccc(NC(=O)N(C)C[C@@H]2OCc3cn(nn3)CCCC(=O)N([C@H](C)CO)C[C@@H]2C)cc1	5[16.7 µM]	/	/	/	/	/
C[C@H]1CN([C@@H](C)CO)C(=O)c2c(c3ccccc3n2C)-c2ccccc2CO[C@@H]1CN(C)C(=O)Nc1ccc(-c2ccccc2)cc1	/	/	/	/	47	/
Cc1noc(C)c1NC(=O)N(C)C[C@@H]1OCCCC[C@H](C)Oc2ccc(NC(=O)Nc3cccc4ccccc34)cc2C(=O)N([C@H](C)CO)C[C@@H]1C	1[16.7 µM]	/	/	/	-18	/
CN1C(=O)c2cc(NC(=O)c3cccc(F)c3)ccc2OC[C@@H]2O[C@@H](CC(=O)NCc3ccccc3Cl)CC[C@@H]21	/	/	/	/	11	/
CO[C@@H]1CN(C)C(=O)c2cc(NC(=O)c3nc4ccccc4s3)ccc2OC[C@H](C)NC[C@H]1C	/	/	/	/	84*	/
CC(C)OP(=O)(OC(C)C)C(Nc1ccc([N+](=O)[O-])cc1)c1cccc([N+](=O)[O-])c1 (stereo not drawn)	4	3	5	-2	26	12
